# Screening results deposited in PubChem by several laboratories.
# Wnt bcat act: Wnt/beta-catenin pathway activators, primary screen, cell-based, plate reader, single point; Wnt/beta-catenin reporter cell assay, activator; activation, % at 9.35 µM; hit rate 1.2% among 300,000; AID 743398, 2014; in the data active means activation above about 30%, passing the limit was not always enough; inconclusive means no clear call, values can overlap the other calls;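 further: 0% = neutral control wells and 100% = positive control wells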
# esBAF inh: Bmi1 luciferase reporter increase in mESCs, primary screen, esBAF inhibitor project, mouse ES cells, Bmi1 luciferase knock-in, single point; 24 h; 100% = twice the neutral-well signal; reporter increase, % at 12.5 µM; hit rate 2% among 350,000; AID 602393, 2012; in the data active means activation above about 40%; inconclusive means no clear call, values can overlap the other calls;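 further: 0% = median of the plate's neutral control wells and 100% = double that signal; a rise in the Bmi1 reporter signal indicates esBAF inhibition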
# HSF1 inh: HSF1 inhibitors in luciferase reporter cells, primary screen, cell-based, NIH3T3, luminescence; NIH3T3-HGL HSE-luciferase, MG132-induced, luminescence 8 h; hits give low values; activity change, negative = inhibition, % at 7.5 µM (by protocol); hit rate 0.77% among 300,000;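 active means more than half of replicate wells show activity change below -50%, luminescence cut by over half; inconclusive means some wells, but at most half, below -50%; inactive means no replicate well below -50%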;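 further: luciferase reports HSF-1 transcriptional activity via heat shock element; 0% = median of DMSO wells and -100% = zero luminescence signal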
# MITF TRPM1 HTS: activators of MITF-driven TRPM1 promoter reporter, primary screen, cell-based, SK-MEL-5, luciferase, single point; AID 588334, 2011; hit rate 0.75% among 300,000; SK-MEL-5 TRPM1-promoter luciferase, 24 h; % of positive control, neutral wells = 0; activation, % at 12.5 µM;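 active means mean activation of at least 80% with every replicate also reaching 80%; inconclusive means mean reaches 80% but some replicate falls short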;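 further: 0% = neutral control wells and 100% = parthenolide positive control wells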
# SMARCA2 activ: SMARCA2 (BRM) function activators, primary screen, cell-based, luminescence, high throughput; MG213 cells, MMTV-luciferase reporter, dexamethasone, overnight; hit rate 1% among 370,000; activation, % at 9.1 µM; in the data active means activation above about 7.8%;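 further: 0% = vehicle wells and 100% = reference activator wells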
# HSF-1 act: HSF-1 activators, primary screen, NIH3T3-HGL cells, MG132 stress, luminescence, single point; NIH3T3-HGL HSF-1 luciferase reporter, 8 h; 100% = twice DMSO control signal; activation, % at 9 µM; hit rate 1.7% among 300,000; AID 504408, 2011;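 active means mean replicate activation of at least 50% with a set share of replicates each reaching 50%; inconclusive means only one of those two conditions met; inactive means mean below 50% and too few replicates reaching it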;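 further: 0% = median of the neutral control wells and 100% = twice that signal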
# Ring1 derepress: Ring1 mRNA increase in mouse ESCs, confirmation, esBAF inhibitor project, cell-based, mouse ESC, RT-qPCR, cherry-pick; mouse ESC E14, Ring1 mRNA RT-qPCR fold change; fold change at 33 µM; 550 tested, under 10 active; AID 743176, 2013; shares compounds with esBAF inh;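 active means Ring1 gene expression raised more than 2-fold over untreated cells in both replicates at either tested dose; inconclusive means only one replicate above 2-fold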;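 further: Ring1 transcript normalised to actin housekeeping signal by TaqMan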
# Fgf4 repress: Fgf4 mRNA decrease in mouse ESCs, confirmation, esBAF inhibitor project, cell-based, mouse ESC, RT-qPCR, cherry-pick | shares compounds with esBAF inh | mouse ESC E14, Fgf4 mRNA qPCR fold change; hits give low values | Fgf4 expression fold change at 33 µM | hit rate 4% among 550 | AID 743177, 2013;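 active means Fgf4 expression under 0.8 fold of control in both repeat measurements at one or both tested doses; inconclusive means under 0.8 fold in just a single repeat measurement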;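 further: Fgf4 transcript normalised to actin in duplex TaqMan qPCR; cells exposed to compound for 24 h before lysis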
# Bmi1 derepress: esBAF inhibition via Bmi1 de-repression, confirmation, cell-based, RT-qPCR, mouse ESC, single point, cherry-pick | shares compounds with esBAF inh | mouse ESE14 ES cells, Bmi1 mRNA qPCR fold; hits give high values | fold change at 33 µM | 550 tested, under 10 active | AID 743180, 2013;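 active means Bmi1 expression fold change above 6 at either tested concentration, seen in replicate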;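 further: higher fold means more Bmi1 de-repression and stronger esBAF inhibition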
# A549 tox SP: A549 cell cytotoxicity, cytotoxicity control, plate reader, single point, cherry-pick; AID 743188, 2013; shares compounds with esBAF inh; 550 tested, under 10 active; cell viability change % (negative = cytotoxic), % at 25 µM, hits read low; call rule not given here
# HepG2 tox SP: HepG2 cell cytotoxicity, cytotoxicity control, plate reader, single point, cherry-pick | shares compounds with esBAF inh | hits give low values | activity change, negative = inhibition, % at 25 µM | hit rate 4% among 550; in the data active means activity change below about -50%
# HEK293 tox SP: HEK293 cell cytotoxicity, cytotoxicity control, plate reader, single point, cherry-pick; shares compounds with esBAF inh; activity change, negative = inhibition, % at 25 µM, hits read low; AID 743190, 2013; hit rate 3% among 550; in the data active means activity change below about -38%, passing the limit was not always enough
# Starred values were filed as active, the others as inactive; ? = inconclusive; . = no result given. Most compounds without a hit are left out; they make up all but 4.3% or so of the library.
SMILES,Wnt bcat act,esBAF inh,HSF1 inh,MITF TRPM1 HTS,SMARCA2 activ,HSF-1 act,Ring1 derepress,Fgf4 repress,Bmi1 derepress,A549 tox SP,HepG2 tox SP,HEK293 tox SP
Cc1ccc(NC(=O)C2CC3CCC2C3)c(Br)c1 (stereo unspecified),7,73*,14,52,3,17,1,1,2,-10,-18,-11
CCCNC(=O)c1ccc(COc2ccc(CCC)cc2OC)o1,3,25,-56*,8,-1,-66,.,.,.,.,.,.
Cc1ccccc1NC(=O)c1ccc2c(c1)N(C)CCS2,23,80*,19,.,1,38,1.1,0.99,1.5,-10,-5,-7
O=C(Nc1cccc2ccccc12)c1cnccn1,.,63*,9,25,3,19,1,0.92,1.5,-6,-15,-10
COc1ccc(Cl)c(-c2cc(C(=O)Nc3ccccc3)[nH]n2)c1,-3,97*,.,.,-1,.,1.2,?,1.4,-3,-2,-20
CC(C)C(C)N(Cc1ccc(C(=O)O)cc1)C(=O)c1ccc2ccccc2n1 (stereo unspecified),1,.,18,.,-2,58*,.,.,.,.,.,.
CC(C)NC(=O)Nc1cccc2c1O[C@H](CN(C)C(=O)Nc1ccc3c(c1)OCO3)[C@@H](C)CN([C@H](C)CO)C2=O,.,0,.,.,.,.,.,.,.,.,.,.
COc1ccccc1C(=O)NCC(=O)Nc1ccc2c(c1)CCC2,23,73*,.,?,1,.,0.86,0.97,1.3,-1,-8,0
CNC(=O)C[C@@H]1CC[C@@H]2[C@@H](COc3ccc(NC(=O)Nc4cccc(F)c4)cc3C(=O)N2C)O1,.,3,.,.,.,.,.,.,.,.,.,.
O=C(C[C@H]1CC[C@@H](NC(=O)c2ccncc2)[C@H](CO)O1)NCC1CC1,.,4,.,.,.,.,.,.,.,.,.,.
CC(C)NC(=O)c1cc2c(=O)n3ccccc3nc2s1,4,5,-3,-11,4,-6,.,.,.,.,.,.
CCOC(=O)N1CCN(C(=O)c2cc3c(s2)-c2ccccc2OC3)CC1,1,1,6,0,-1,15,.,.,.,.,.,.
O=C(Nc1cccnc1)c1ccc([N+](=O)[O-])o1,9,2,10,-35,7.8*,19,.,.,.,.,.,.
